Experimental findings from PubChem BioAssay (EPA / NIEHS) are described below.

For test [1], the target named is bovine Estrogen Receptor (ER), ESR1 (gene 407238) (UniProt P49884). The test is described as follows: NVS_NR_bER: NovaScreen (NVS) Nuclear Receptor Binding Assay for bovine Estrogen Receptor (ER) (AID 2283345).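 Also: actives lower the bound radioligand count which means they displace the ER ligand.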 The method, boiled down:
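Cell-free radioligand binding with bovine uterine membrane extracts, read 18 hours after dosing by scintillation counting. Loss of signal versus DMSO baseline indicates displacement. Primary screen run in duplicate at 25 uM, actives followed in concentration series.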

The target of test [2] is chimpanzee Androgen Receptor (AR), AR (gene 747460) (UniProt O97775). The experiment in a line: NVS_NR_cAR: NovaScreen (NVS) Nuclear Receptor Binding Assay for chimpanzee Androgen Receptor (AR) (AID 2283346).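 Also: radioligand displacement from AR measured by scintillation counting in a cell-free assay; a loss of bound radioligand signal versus DMSO counts as binding.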 The method, boiled down: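 Cell-free competition binding with insect-cell (Sf9/Sf21) extracted chimpanzee AR; scintillation signal from lysate at 72 h. Screened in duplicate at 25 uM, then concentration-response for actives; fitting relative to DMSO.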

The target in test [3] is Estrogen receptor (Homo sapiens) (UniProt P03372). The experiment in a line: OT_ER_ERaERa_1440: Odyssey Thera (OT) 24-hour HEK293T Protein-Complementation Assay for Estrogen Receptor-alpha/-alpha Homodimer (AID 2283349).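 Also: hits raise fluorescence above DMSO for agonists and antagonists alike.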 The method, boiled down: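 HEK293T, stable ERα LBD (aa 310-547) homodimer PCA; 24 h compound exposure; mean fluorescence intensity (nuclear for agonists, nuclear plus cytoplasmic for antagonists) vs vehicle; positive fitting direction, DMSO baseline.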

For test [4] the target is unchanged. The experiment in a line: OT_ER_ERaERa_0480: Odyssey Thera (OT) 8-hour HEK293T Protein-Complementation Assay for Estrogen Receptor-alpha/-alpha Homodimer (AID 2283351).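 Also: rise in fluorescence from reassembled reporter fragments on ERα LBD homodimer in nucleus or whole cell.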 The procedure, abridged: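 Read-out: fluorescence intensity rise relative to DMSO, nuclear for agonists, nuclear plus cytoplasmic for antagonists. Construct is the ERα LBD (aa 310-547) homodimer fragment-complementation pair, stably expressed in HEK293T; exposure 8 h.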

Test [5] addresses T1, Estrogen receptor (Homo sapiens) + Estrogen receptor beta (Homo sapiens) (UniProt P03372+Q92731). The test is described as follows: OT_ER_ERaERb_0480: Odyssey Thera (OT) 8-hour HEK293T Protein-Complementation Assay for Estrogen Receptor-alpha/-beta Heterodimer (AID 2283352). The procedure, abridged:
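Increase in mean fluorescence intensity, measured by laser scanning plate cytometry, reported ER-alpha/ER-beta LBD complementation in HEK293T cells after 8 h chemical exposure. DMSO served as baseline; basal signal is low, punctate and cytoplasmic.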

Test [6] has as its target Androgen Receptor/SRC-1 Co-activator, AR (gene 367) (UniProt P10275). The experiment in a line: OT_AR_ARSRC1_0960: Odyssey Thera (OT) 16-hour HEK293T Protein-Complementation Assay for Androgen Receptor/SRC-1 Co-activator (AID 2283353).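 Also: actives raise the signal above DMSO so potency reflects increased AR and SRC-1 complex.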 The procedure, abridged: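 Readout: 488 nm nuclear-to-cytoplasmic fluorescence ratio from imaging of at least 400 cells per image, 16 h post-dose. Reporter is Venus YFP complementation between AR and SRC-1 fusions, stably expressed in HEK293T; activity scored upward relative to DMSO.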

Test [7] addresses T1, Estrogen receptor (Homo sapiens) + Estrogen receptor beta (Homo sapiens). The test is described as follows: OT_ER_ERaERb_1440: Odyssey Thera (OT) 24-hour HEK293T Protein-Complementation Assay for Estrogen Receptor-alpha/-beta Homodimer (AID 2283356).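 Also: heteromer of ER alpha and ER beta binding domains; hits raise reporter fluorescence and both agonists and antagonists give an increase.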 The method, boiled down:
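Heterodimerisation of ERα (aa 310-547) and ERβ (aa 263-489) ligand binding domains was tracked as fluorescence gain in stably transfected HEK293T cells following 24 h dosing, normalised to DMSO controls.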

The target in test [8] is Estrogen receptor beta (Homo sapiens) (UniProt Q92731). The experiment in a line: OT_ER_ERbERb_0480: Odyssey Thera (OT) 8-hour HEK293T Protein-Complementation Assay for Estrogen Receptor-beta/-beta Homodimer (AID 2283357).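 Also: active means signal gain over DMSO baseline.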 The method, boiled down:
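ER-beta LBD homodimer PCA stably expressed in HEK293T; 8 h compound exposure, then formaldehyde fixation and Draq5 staining. Gain in nuclear/cytoplasmic fluorescence intensity versus DMSO vehicle, read on laser scanning cytometer.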

The target of test [9] is Retinoic acid receptor alpha (Homo sapiens) (UniProt P10276). The experiment in a line: NVS_NR_hRAR_Antagonist: NovaScreen (NVS) Nuclear Receptor Binding Assay for human Retinoic Acid Alpha Receptor Antagonism (RAR) (AID 2283358). The method, boiled down:
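RARalpha antagonism was read by TR-FRET as loss of binding signal versus DMSO, 2 h after chemical addition, in a biochemical format. Single-concentration duplicates (25 uM) were run first, and actives were retested in concentration series.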

The target of test [10] is human Peroxisome Proliferator-activated Receptor alpha (PPARa), PPARA (gene 5465) (UniProt Q07869). The test is described as follows: NVS_NR_hPPARa: NovaScreen (NVS) Nuclear Receptor Binding Assay for human Peroxisome Proliferator-activated Receptor alpha (PPARa) (AID 2283359).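 Also: activity means loss of TR-FRET signal versus DMSO baseline.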 The procedure, abridged:
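Loss of TR-FRET binding signal relative to DMSO was measured 1 h after chemical addition to extracted receptor protein. Chemicals were first tested in duplicate at 25 uM, and actives were followed up in concentration series.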

In test [11] the target is rat Peripheral-type Benzodiazepine Receptor (PBR), Tspo (gene 24230) (UniProt P16257). The experiment in a line: NVS_MP_rPBR: NovaScreen (NVS) Membrane Protein Assay for rat Peripheral-type Benzodiazepine Receptor (PBR) (AID 2283335). The method, boiled down:
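Single-concentration duplicate screening at 25 uM preceded concentration-series retesting of actives. Binding of a specific radioligand to rat kidney membrane PBR was read by filtration radiodetection after 1 h, with plate-wise positive and negative controls.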

The nature of test [12]: NVS_IC_rCaBTZCHL: NovaScreen (NVS) Ion Channel Assay for Calcium Channel, Type L, Benzothiazepine Site (CaBTZCHL) (AID 2283337). The method, boiled down:
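Rat cortical membrane preparation, cell-free. Radioligand displaced by test chemical; 1.5 h incubation; filtration, scintillation count. DMSO = negative control/baseline. Primary: duplicate, 25 uM; secondary: concentration series.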

Test [13] addresses bovine Gamma-Aminobutyric Acid Type A Receptor Agonist (GABAR Agonist), GABRA1 (gene 780973) (UniProt P08219). The experiment in a line: NVS_LGIC_bGABAR_Agonist: NovaScreen (NVS) Ligand-Gated Ion Channel Assay for bovine Gamma-Aminobutyric Acid Type A Receptor Agonist (GABAR Agonist) (AID 2283338). The method, boiled down:
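Radioligand binding to bovine cerebellar membranes in agonist format, read by filter-based scintillation counting after 1 h. Primary screen in duplicate at 25 uM, with actives followed in concentration series. Gain of signal versus DMSO.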

The next test relates to NCBI gene 100848466. The experiment in a line: NVS_NR_bPR: NovaScreen (NVS) Nuclear Receptor Binding Assay for bovine Progextron Receptor (PR) (AID 2283343).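 Also: actives lower bound radioligand signal below DMSO meaning displacement of the label.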 The procedure, abridged:
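Competitive radioligand binding with membranes from bovine uterus, scintillation read-out at 18 h post-dose. Compounds first tested in duplicate at 25 uM, then actives in concentration series; loss-of-signal relative to DMSO.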

The target in test [14] is rat Mineralocorticoid Receptor (MR), Nr3c2 (gene 25672) (UniProt P22199). The experiment in a line: NVS_NR_rMR: NovaScreen (NVS) Nuclear Receptor Binding Assay for rat Mineralocorticoid Receptor (MR) (AID 2283355). The procedure, abridged: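 Primary HTS ran in duplicate at a single 25 uM concentration, with concentration-series follow-up for actives. Receptor source: adrenalectomized rat brain supernatant, cell-free. Radioligand displacement read by scintillation at 24 h, relative to DMSO baseline.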

Test [15] has as its target rat Glycine Receptor, Strychnine-sensitive (GlyRStrySens), Glra1 (gene 25674) (UniProt P07727). The test is described as follows: NVS_LGIC_rGlyRStrySens: NovaScreen (NVS) Ligand-Gated Ion Channel Assay for rat Glycine Receptor, Strychnine-sensitive (GlyRStrySens) (AID 2283341). The procedure, abridged:
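Radioligand displacement on rat spinal cord membranes, 1 hr, filter scintillation read-out. Single-concentration duplicate screen at 25 uM; chemicals meeting threshold (e.g., 30% inhibition) rerun in concentration-response up to 50 uM. Loss of binding fitted versus DMSO.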

In test [16] the target is human Constitutive Androstane Receptor (CAR), NR1I3 (gene 9970) (UniProt Q14994). The test is described as follows: NVS_NR_hCAR_Antagonist: NovaScreen (NVS) Nuclear Receptor Binding Assay for human Constitutive Androstane Receptor Antagonism (CAR) (AID 2283344). The method, boiled down: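 Single 25 uM duplicate primary screen, with concentration-series follow-up on actives. Cell-free binding format run in antagonist mode, TR-FRET signal taken 1 h post-dose; activity is signal loss relative to DMSO.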

Test [17] has as its target Bile acid receptor (Homo sapiens) (UniProt Q96RI1). The experiment in a line: NVS_NR_hFXR_Agonist: NovaScreen (NVS) Nuclear Receptor Binding Assay for human Farnesoid X Receptor Agonism (FXR) (AID 2283347). The method, boiled down: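 Agonist-mode FXR assay read by time-resolved FRET 1 h after compound addition, using isolated human receptor protein without cells. Duplicate 25 uM single-point primary screen, concentration series for confirmed actives; DMSO as baseline.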

Structures are written as SMILES. Records with an inconclusive call do not appear. Some compounds were tested as several samples or in several runs, with calls that do not always agree. Activity calls are given as the source filed them. The calls were made as follows: active = hit-call score of the fitted dose curve at least 0.9, where 1 is the maximum; inconclusive = response in the unintended direction; inactive = score below 0.9.

Chain of Estrogen receptor beta (Homo sapiens) (Q92731 whole entry, looked up, the tested form may be a part): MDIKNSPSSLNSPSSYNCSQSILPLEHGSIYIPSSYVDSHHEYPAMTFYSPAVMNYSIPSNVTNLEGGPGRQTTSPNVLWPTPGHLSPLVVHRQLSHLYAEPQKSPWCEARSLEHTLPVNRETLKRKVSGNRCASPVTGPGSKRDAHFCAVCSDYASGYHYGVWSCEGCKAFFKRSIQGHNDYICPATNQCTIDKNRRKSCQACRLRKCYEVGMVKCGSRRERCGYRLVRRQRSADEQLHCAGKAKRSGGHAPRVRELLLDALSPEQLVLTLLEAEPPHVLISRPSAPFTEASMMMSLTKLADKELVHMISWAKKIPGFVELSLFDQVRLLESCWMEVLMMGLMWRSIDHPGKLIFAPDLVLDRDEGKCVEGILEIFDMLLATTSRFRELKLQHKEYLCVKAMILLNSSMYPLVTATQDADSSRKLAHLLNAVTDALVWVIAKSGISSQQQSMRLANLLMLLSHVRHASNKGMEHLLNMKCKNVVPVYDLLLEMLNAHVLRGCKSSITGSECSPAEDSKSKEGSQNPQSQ
Chain of Androgen Receptor/SRC-1 Co-activator, AR (gene 367) (P10275 whole entry, looked up, the tested form may be a part): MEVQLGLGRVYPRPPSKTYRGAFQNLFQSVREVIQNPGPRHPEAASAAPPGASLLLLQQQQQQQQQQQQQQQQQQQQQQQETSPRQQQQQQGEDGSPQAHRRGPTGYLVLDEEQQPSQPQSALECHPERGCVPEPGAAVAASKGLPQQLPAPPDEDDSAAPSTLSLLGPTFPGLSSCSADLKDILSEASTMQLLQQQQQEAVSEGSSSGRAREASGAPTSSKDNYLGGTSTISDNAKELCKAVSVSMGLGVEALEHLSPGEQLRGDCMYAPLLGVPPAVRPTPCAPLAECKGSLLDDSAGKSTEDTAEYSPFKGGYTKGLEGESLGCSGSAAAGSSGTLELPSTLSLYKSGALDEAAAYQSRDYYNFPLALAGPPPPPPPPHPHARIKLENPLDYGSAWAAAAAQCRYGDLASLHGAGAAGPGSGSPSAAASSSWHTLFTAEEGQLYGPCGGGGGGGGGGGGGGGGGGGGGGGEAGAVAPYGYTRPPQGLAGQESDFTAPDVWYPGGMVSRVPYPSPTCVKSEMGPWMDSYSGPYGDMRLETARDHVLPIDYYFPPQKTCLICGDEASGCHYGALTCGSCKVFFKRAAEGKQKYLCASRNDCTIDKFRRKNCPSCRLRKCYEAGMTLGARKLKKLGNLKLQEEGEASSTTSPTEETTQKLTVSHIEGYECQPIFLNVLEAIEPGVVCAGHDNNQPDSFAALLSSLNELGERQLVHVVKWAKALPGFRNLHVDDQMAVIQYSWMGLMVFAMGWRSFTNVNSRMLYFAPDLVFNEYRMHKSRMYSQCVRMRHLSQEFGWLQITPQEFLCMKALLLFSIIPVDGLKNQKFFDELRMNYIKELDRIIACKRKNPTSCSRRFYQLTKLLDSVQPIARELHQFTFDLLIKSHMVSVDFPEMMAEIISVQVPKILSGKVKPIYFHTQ
Chain of rat Peripheral-type Benzodiazepine Receptor (PBR), Tspo (gene 24230) (P16257 whole entry, looked up): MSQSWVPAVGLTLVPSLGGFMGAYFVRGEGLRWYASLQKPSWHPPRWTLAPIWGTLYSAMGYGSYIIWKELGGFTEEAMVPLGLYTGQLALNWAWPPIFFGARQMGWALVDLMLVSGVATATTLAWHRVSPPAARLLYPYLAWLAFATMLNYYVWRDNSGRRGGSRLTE
Chain of bovine Estrogen Receptor (ER), ESR1 (gene 407238) (P49884 whole entry, looked up): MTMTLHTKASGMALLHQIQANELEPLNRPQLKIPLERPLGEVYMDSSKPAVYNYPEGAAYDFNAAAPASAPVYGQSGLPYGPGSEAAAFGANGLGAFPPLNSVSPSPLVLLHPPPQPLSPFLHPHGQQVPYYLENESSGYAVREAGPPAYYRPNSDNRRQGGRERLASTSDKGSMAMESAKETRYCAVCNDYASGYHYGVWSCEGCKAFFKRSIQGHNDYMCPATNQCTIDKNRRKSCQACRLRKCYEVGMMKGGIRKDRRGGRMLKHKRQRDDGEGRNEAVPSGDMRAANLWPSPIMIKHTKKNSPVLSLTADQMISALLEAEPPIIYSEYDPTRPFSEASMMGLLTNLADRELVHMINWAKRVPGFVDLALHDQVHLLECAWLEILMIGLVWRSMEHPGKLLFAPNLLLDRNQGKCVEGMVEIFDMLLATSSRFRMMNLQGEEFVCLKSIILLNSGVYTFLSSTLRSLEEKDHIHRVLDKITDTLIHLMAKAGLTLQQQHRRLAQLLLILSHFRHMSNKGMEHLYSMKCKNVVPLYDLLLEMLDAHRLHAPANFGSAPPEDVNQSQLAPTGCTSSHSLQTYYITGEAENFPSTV
T1 sequence (P03372 whole entry, looked up, the tested form may be a part): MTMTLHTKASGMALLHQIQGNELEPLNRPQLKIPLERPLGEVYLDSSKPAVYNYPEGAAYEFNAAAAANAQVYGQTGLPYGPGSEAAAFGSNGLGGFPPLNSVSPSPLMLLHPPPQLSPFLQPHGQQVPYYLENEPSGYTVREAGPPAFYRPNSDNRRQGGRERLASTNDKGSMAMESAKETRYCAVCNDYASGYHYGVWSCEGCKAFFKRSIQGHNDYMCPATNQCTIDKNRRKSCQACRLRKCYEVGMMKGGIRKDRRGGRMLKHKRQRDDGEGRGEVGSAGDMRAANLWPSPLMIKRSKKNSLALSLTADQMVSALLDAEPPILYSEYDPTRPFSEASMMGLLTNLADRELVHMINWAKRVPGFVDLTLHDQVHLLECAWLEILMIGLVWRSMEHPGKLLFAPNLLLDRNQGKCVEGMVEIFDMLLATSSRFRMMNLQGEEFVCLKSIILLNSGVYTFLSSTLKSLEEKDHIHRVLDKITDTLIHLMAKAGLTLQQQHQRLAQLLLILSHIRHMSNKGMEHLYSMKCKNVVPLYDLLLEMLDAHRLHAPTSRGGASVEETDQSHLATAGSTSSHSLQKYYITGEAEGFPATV
T1 sequence (Q92731 whole entry, looked up, the tested form may be a part): as the sequence (Q92731 whole entry, looked up, the tested form may be a part) above
Chain of Estrogen receptor (Homo sapiens) (P03372 whole entry, looked up, the tested form may be a part): as the sequence (P03372 whole entry, looked up, the tested form may be a part) above
Chain of chimpanzee Androgen Receptor (AR), AR (gene 747460) (O97775 whole entry, looked up): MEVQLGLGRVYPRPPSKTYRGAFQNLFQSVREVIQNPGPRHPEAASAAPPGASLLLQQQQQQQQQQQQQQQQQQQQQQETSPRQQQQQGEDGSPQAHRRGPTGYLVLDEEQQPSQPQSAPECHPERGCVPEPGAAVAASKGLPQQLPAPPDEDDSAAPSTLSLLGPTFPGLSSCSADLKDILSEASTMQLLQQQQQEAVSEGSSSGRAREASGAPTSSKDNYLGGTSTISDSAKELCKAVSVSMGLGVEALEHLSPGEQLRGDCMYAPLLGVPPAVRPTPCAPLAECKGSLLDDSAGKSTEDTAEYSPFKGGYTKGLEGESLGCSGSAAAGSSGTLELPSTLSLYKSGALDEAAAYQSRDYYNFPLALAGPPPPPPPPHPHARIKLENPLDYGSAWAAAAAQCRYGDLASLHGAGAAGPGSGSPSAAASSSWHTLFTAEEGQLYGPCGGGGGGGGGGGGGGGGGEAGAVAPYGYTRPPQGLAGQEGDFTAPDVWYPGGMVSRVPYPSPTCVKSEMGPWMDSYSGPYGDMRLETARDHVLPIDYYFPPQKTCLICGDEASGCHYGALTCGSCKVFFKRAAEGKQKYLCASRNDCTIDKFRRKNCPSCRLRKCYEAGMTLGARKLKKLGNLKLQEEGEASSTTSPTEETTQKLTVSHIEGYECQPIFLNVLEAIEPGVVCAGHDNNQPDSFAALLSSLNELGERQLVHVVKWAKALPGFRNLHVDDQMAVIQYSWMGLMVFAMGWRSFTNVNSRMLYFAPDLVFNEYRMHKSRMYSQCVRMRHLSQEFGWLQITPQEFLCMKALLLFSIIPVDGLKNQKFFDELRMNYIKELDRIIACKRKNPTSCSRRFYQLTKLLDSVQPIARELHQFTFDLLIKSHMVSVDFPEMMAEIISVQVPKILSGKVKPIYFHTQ
Chain of human Peroxisome Proliferator-activated Receptor alpha (PPARa), PPARA (gene 5465) (Q07869 whole entry, looked up): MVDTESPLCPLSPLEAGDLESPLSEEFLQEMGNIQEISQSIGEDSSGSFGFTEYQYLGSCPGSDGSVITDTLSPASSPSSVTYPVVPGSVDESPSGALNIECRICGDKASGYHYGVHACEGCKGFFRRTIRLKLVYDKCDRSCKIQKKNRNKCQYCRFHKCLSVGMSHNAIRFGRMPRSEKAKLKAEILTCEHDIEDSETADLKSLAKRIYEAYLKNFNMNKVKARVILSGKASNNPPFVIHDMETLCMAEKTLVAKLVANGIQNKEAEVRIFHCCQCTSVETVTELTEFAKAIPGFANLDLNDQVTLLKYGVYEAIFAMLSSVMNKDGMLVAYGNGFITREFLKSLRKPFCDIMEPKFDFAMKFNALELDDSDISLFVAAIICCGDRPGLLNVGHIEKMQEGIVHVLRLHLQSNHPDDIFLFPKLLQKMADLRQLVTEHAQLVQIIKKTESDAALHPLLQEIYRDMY
Chain of bovine Gamma-Aminobutyric Acid Type A Receptor Agonist (GABAR Agonist), GABRA1 (gene 780973) (P08219 whole entry, looked up): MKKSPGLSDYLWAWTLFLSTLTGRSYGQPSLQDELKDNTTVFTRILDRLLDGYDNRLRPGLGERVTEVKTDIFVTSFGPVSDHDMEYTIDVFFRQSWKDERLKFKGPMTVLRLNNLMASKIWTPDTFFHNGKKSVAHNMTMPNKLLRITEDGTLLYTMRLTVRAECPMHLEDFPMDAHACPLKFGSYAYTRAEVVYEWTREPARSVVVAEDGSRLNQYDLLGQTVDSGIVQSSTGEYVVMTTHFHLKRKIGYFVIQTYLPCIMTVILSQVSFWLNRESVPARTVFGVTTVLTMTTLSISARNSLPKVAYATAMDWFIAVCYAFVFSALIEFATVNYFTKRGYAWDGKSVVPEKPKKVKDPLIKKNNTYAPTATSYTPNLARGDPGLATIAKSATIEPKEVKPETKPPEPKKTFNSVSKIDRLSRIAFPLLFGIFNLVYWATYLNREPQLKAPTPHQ

Take `CC1(C)CN=C(NN=C(/C=C/c2ccc(C(F)(F)F)cc2)/C=C/c2ccc(C(F)(F)F)cc2)NC1`: the call in test [1], in [3], in test [4], in [5], in test [7] and in [8] was inactive. Besides, the outcome in [10] was inactive. The AC50 is 25 µM (active) in [2], 12.7 µM (active) in [6] and 25 µM (active) in [9].

For the molecule `Cc1ccc2c(c1N)C(=O)c1ccccc1C2=O`, the concentration at half-maximal activity (AC50) in test [11] was 1.4 µM (active). In addition, the result in test [12] and in test [1] was inactive.

For `CC(C)Nc1ccc(Nc2ccccc2)cc1`, in test [12], the result was inactive.

As for `c1ccc2c(c1)Nc1ccccc1S2`, the molecule was called inactive in test [11], in [13], in [1], in [3], in [4] and in [5]. For the same molecule, the result in test [7] and in test [8] was inactive.

Consider `CCOP(=S)(Oc1ccc([N+](=O)[O-])cc1)c1ccccc1` (stereo not drawn), for which the concentration at half-maximal activity (AC50) in the test with NCBI gene 100848466 is 10.4 µM (active); in test [4], 14.8 µM (active); in test [5], 19.2 µM (active); in test [7], 14.1 µM (active); in [8] it was 26.4 µM (active). For the same molecule, the molecule was classed as inactive in test [1] and in test [3].

For `N#Cc1cc([N+](=O)[O-])ccc1N`, in [11], the AC50 was 25 µM (active).

Regarding `CCCCOCC1CO1` (stereo not drawn), the outcome in [1], in test [3] and in test [4] was inactive.

Regarding `O=S(=O)(c1ccc(O)cc1)c1ccc(O)cc1`, the AC50 in test [11] was 4.76 µM (active); in test [1] it was 15.1 µM (active); in test [3], 46.8 µM (active); in test [4] it was 36.7 µM (active); in test [5], 21.4 µM (active); in test [7], 29.2 µM (active). Moreover, in [8], the AC50 was 31.2 µM (active).

For `CCCCC(CC)COP(=O)(Oc1ccccc1)Oc1ccccc1` (stereo not drawn), the half-maximal activity concentration (AC50) in [11] was 2.93 µM (active); in test [5] it was 12.2 µM (active); in test [7] it was 50 µM (active). The molecule was called inactive in test [11], in test [12], in test [3], in test [4], in test [6] and in test [8].

Take `Nc1ccc(Cl)cc1`: the result in test [1], in test [3] and in [4] was inactive.

On to `N#Cc1c(-c2ccc(Cl)cc2)[nH]c(C(F)(F)F)c1Br`, for which the concentration at half-maximal activity (AC50) in test [11] was 0.377 µM (active).

For the molecule `CCOP(=S)(NC(C)C)Oc1ccccc1C(=O)OC(C)C` (stereo not drawn), the molecule was classed as inactive in [11] and in test [14].

On to `CO/N=C(/C(=O)OC)c1ccccc1COc1ccccc1C`, for which the AC50 is 0.947 µM (active) in test [11], 76.4 µM (active) in [3] and 50 µM (active) in test [4]. The molecule was classed as inactive in test [1] and in test [6].

Regarding `c1ccc(OP(Oc2ccccc2)Oc2ccccc2)cc1`, the call in [15], in test [1], in test [3], in test [4], in test [5] and in [7] was inactive. The molecule was called inactive in [8].

On to `CC(C)(C)OOC(C)(C)C`, for which the molecule was classed as inactive in test [16], in test [17], in [3], in test [4], in test [5] and in test [7]. For the same molecule, the molecule was called inactive in [8].

In the case of `O=P(OCC(Br)CBr)(OCC(Br)CBr)OCC(Br)CBr` (stereo not drawn), the concentration at half-maximal activity (AC50) in test [11] was 0.169 µM (active); in [2] it was 21.8 µM (active); in test [6], 26.7 µM (active). The result in [11], in test [3], in [4], in [7], in test [8] and in [10] was inactive.
